Assay results published in the supplement of paper PMC9950053.
Structures can show the parent of a compound that is named as a salt.

These compounds were tested on Danio rerio larvae (5 dpf) (assay: 1-h baseline activity (% time moving, periods 1-6) minus DMSO control (percentage points); higher = more locomotor activity than DMSO larvae). Conditions: 10 µM; exposure time: 3 h pre-incubation + 3 h imaging.
Procedure: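 Wild-type 5 dpf zebrafish larvae (n=48 per drug, 96-well plates, 28.5 °C) were exposed to Tocris FDA-approved library compounds at 10 µM (0.1% DMSO) for 3 h before and 3 h during imaging. Images were taken every 6 s during visual (moving coloured lines) and acoustic stimuli, and larvae were tracked with the DeepLabCut-based Z-LaP Tracker. Each behavioural measure is the treated-group mean minus the DMSO vehicle control mean (n=844), in percentage points. This mapping covers compounds with 4-character plate codes.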

| Structure (SMILES) | 1-h baseline activity |
| --- | --- |
| C[C@H](Cc1cc2c(c(C(N)=O)c1)N(CCCO)CC2)NCCOc1ccccc1OCC(F)(F)F [Silodosin] | -3.52 |
| O=C(Nc1c(Cl)cncc1Cl)c1ccc(OC(F)F)c(OCC2CC2)c1 [Roflumilast] | -15.9 |
| Cc1ccsc1C(=CCCN1CCC[C@@H](C(=O)O)C1)c1sccc1C [Tiagabine hydrochloride] | 7.89 |
| COc1cc2nc(N3CCN(C(=O)C4COc5ccccc5O4)CC3)nc(N)c2cc1OC (stereo not given) [Doxazosin mesylate] | -6.93 |
| CC(C)c1nc(CN(C)C(=O)N[C@H](C(=O)N[C@@H](Cc2ccccc2)C[C@H](O)[C@H](Cc2ccccc2)NC(=O)OCc2cncs2)C(C)C)cs1 [Ritonavir] | -4.53 |
| CC/C(=C(\c1ccccc1)c1ccc(OCCN(C)C)cc1)c1ccccc1 [Tamoxifen citrate] | 26.3 |
| Cc1c(-c2ccc(O)cc2)n(Cc2ccc(OCCN3CCCCCC3)cc2)c2ccc(O)cc12 [Bazedoxifene acetate] | -14.5 |
| COCCCOc1cc(C[C@@H](C[C@H](N)[C@@H](O)C[C@H](C(=O)NCC(C)(C)C(N)=O)C(C)C)C(C)C)ccc1OC [Aliskiren hemifumarate] | -5.54 |
| COc1c(C)c2c(c(O)c1C/C=C(\C)CCC(=O)O)C(=O)OC2 [Mycophenolic acid] | 1.89 |
| CC(C)(C#N)c1cc(Cn2cncn2)cc(C(C)(C)C#N)c1 [Anastrozole] | 1.59 |
| CCOC(=O)c1ncn2c1CN(C)C(=O)c1cc(F)ccc1-2 [Flumazenil] | 1.03 |
| CC#C[C@]1(O)CC[C@H]2[C@@H]3CCC4=CC(=O)CCC4=C3[C@@H](c3ccc(N(C)C)cc3)C[C@@]21C [Mifepristone] | -3.83 |
| CC(=O)Oc1ccccc1C(=O)O [Aspirin] | -0.776 |
| O=C(NCC1CCCCN1)c1cc(OCC(F)(F)F)ccc1OCC(F)(F)F (stereo not given) [Flecainide acetate] | -0.107 |
| CN1CC2c3ccccc3Oc3ccc(Cl)cc3C2C1 (stereo not given) [Asenapine maleate] | 30.8 |
| Nc1nc(Cl)nc2c1ncn2[C@@H]1O[C@H](CO)[C@@H](O)[C@@H]1F [Clofarabine] | -5.31 |
| CCCCCOC(=O)Nc1nc(=O)n([C@@H]2O[C@H](C)[C@@H](O)[C@H]2O)cc1F [Capecitabine] | 6.82 |
| C[C@]12CC[C@@H]3c4ccc(O)cc4C[C@@H](CCCCCCCCC[S+]([O-])CCCC(F)(F)C(F)(F)F)[C@H]3[C@@H]1CC[C@@H]2O (stereo not given in full) | 8.32 |
| CCOC(=O)C1=C(COCCN)NC(C)=C(C(=O)OC)C1c1ccccc1Cl (stereo not given) [Amlodipine besylate] | 0.364 |
| CN1CCC[C@@H]1Cc1c[nH]c2ccc(CCS(=O)(=O)c3ccccc3)cc12 [Eletriptan hydrobromide] | 2.42 |

| Structure (SMILES) | 1-h baseline activity |
| --- | --- |
| COC(c1ccccc1)(c1ccccc1)[C@H](Oc1nc(C)cc(C)n1)C(=O)O [Ambrisentan] | 0.292 |
| CN(C)CCc1c[nH]c2ccc(Cn3cncn3)cc12 [Rizatriptan benzoate] | -3.79 |
| N[C@@H]1[C@H]2CN(c3nc4c(cc3F)c(=O)c(C(=O)O)cn4-c3ccc(F)cc3F)C[C@@H]12 [Trovafloxacin mesylate] | 4.29 |
| O=C(O)CCCc1ccccc1 [Sodium 4-Phenylbutyrate] | 0.969 |
| Cc1cn([C@H]2C=C[C@@H](CO)O2)c(=O)[nH]c1=O [Stavudine] | -7.04 |
| Nc1ccn([C@@H]2O[C@H](CO)[C@@H](O)C2(F)F)c(=O)n1 [Gemcitabine hydrochloride] | -7.23 |
| CN(C)CC/C=C1/c2ccccc2COc2ccc(CC(=O)O)cc21 [Olopatadine hydrochloride] | -0.564 |
| C=C1[C@H](CO)[C@@H](O)C[C@@H]1n1cnc2c(=O)[nH]c(N)nc21 [Entecavir] | -2.24 |
| CCN(Cc1ccncc1)C(=O)C(CO)c1ccccc1 (stereo not given) [Tropicamide] | -5.81 |
| CN1CC[C@@H](NC(=O)Nc2ccc(C#N)cc2)C[C@@H]1c1nc2ccccc2[nH]1 | -10 |
| O=c1[nH]c(=O)n([C@H]2C[C@H](O)[C@@H](CO)O2)cc1C(F)(F)F [Trifluorothymidine] | 0.518 |
| CC[C@H](C)C(=O)O[C@H]1C[C@@H](C)C=C2C=C[C@H](C)[C@H](CC[C@@H]3C[C@@H](O)CC(=O)O3)[C@H]21 [Lovastatin] | -3.77 |
| CC(C)C(=O)OCC(=O)[C@@]12O[C@H](C3CCCCC3)O[C@@H]1C[C@H]1[C@@H]3CCC4=CC(=O)C=C[C@]4(C)[C@H]3[C@@H](O)C[C@@]12C [Ciclesonide] | -10.2 |
| CC(=O)NC[C@H]1CN(c2ccc(N3CCOCC3)c(F)c2)C(=O)O1 [Linezolid] | 3.05 |
| C[C@H]1C[C@@H]2[C@H]([C@@H](O)C[C@@]3(C)[C@H]2CC[C@]3(O)C(=O)CO)[C@@]2(C)C=CC(=O)C=C12 [Methylprednisolone] | -0.716 |
| Cc1ccc(O)c([C@H](CCN(C(C)C)C(C)C)c2ccccc2)c1 [Tolterodine L-tartrate] | 0.455 |
| COc1ccc([C@@H]2Sc3ccccc3N(CCN(C)C)C(=O)[C@@H]2OC(C)=O)cc1 [Diltiazem hydrochloride] | -4.8 |
| CCC(C)(C)C(=O)O[C@H]1C[C@@H](C)C=C2C=C[C@H](C)[C@H](CC[C@@H]3C[C@@H](O)CC(=O)O3)[C@H]21 [Simvastatin] | 6.15 |
| O=C(O[C@@H]1C[C@@H]2C[C@H]3C[C@H](C1)N2CC3=O)c1c[nH]c2ccccc12 [Dolasetron mesylate] | -3.58 |
| CS(=O)(=O)CCNCc1ccc(-c2ccc3ncnc(Nc4ccc(OCc5cccc(F)c5)c(Cl)c4)c3c2)o1 [Lapatinib] | -5.01 |
